# Data from ChEMBL document CHEMBL3988442, “University of Dundee, Small-Polar-MMV Screening Library” (2021).
# For some assays here: Results with a measured potency or affinity are listed apart.
# What was measured:
# Design in all cases: scale not given: direction of the effect not stated beside the values
# [1] = target: Protein translocase subunit SecA (Escherichia coli (strain K12)) (UniProt P10408); experiment: Assay to Identify E. coli SecA ATPase Inhibitors; format: functional; conditions: 30 µM
# Protein translocase subunit SecA (Escherichia coli (strain K12)), sequence (P10408 whole entry): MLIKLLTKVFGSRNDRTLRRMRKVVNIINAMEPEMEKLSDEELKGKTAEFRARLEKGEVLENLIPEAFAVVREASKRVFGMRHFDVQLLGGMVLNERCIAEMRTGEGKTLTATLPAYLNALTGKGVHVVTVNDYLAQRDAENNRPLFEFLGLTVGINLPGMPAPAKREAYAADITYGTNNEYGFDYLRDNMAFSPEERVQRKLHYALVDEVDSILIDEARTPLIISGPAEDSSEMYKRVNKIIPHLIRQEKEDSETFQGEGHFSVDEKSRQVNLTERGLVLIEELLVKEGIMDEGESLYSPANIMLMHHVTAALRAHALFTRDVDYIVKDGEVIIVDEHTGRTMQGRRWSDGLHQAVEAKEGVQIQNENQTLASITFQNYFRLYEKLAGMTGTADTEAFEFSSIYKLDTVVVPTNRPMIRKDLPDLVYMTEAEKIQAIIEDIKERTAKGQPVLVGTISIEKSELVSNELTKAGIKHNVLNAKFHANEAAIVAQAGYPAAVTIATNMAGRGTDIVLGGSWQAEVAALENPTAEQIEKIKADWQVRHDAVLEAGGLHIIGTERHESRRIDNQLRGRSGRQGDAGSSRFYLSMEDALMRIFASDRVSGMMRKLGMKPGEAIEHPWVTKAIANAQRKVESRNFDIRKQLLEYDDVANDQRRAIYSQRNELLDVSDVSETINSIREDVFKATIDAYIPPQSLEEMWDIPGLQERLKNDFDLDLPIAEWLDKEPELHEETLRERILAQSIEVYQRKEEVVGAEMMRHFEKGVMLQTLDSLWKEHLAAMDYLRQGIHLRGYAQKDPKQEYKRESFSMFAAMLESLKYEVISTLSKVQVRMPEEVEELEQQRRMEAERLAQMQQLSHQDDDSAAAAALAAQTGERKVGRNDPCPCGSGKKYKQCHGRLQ
# [2] = target: T1, Ubiquitin-activating enzyme e1, putative (Leishmania donovani (strain BPK282A1)) (UniProt E9BSI1); experiment: Leishmania donovani Ubiquitin Activating Enzyme (LdE1); format: functional; conditions: 30 µM
# T1 sequence (whole entry): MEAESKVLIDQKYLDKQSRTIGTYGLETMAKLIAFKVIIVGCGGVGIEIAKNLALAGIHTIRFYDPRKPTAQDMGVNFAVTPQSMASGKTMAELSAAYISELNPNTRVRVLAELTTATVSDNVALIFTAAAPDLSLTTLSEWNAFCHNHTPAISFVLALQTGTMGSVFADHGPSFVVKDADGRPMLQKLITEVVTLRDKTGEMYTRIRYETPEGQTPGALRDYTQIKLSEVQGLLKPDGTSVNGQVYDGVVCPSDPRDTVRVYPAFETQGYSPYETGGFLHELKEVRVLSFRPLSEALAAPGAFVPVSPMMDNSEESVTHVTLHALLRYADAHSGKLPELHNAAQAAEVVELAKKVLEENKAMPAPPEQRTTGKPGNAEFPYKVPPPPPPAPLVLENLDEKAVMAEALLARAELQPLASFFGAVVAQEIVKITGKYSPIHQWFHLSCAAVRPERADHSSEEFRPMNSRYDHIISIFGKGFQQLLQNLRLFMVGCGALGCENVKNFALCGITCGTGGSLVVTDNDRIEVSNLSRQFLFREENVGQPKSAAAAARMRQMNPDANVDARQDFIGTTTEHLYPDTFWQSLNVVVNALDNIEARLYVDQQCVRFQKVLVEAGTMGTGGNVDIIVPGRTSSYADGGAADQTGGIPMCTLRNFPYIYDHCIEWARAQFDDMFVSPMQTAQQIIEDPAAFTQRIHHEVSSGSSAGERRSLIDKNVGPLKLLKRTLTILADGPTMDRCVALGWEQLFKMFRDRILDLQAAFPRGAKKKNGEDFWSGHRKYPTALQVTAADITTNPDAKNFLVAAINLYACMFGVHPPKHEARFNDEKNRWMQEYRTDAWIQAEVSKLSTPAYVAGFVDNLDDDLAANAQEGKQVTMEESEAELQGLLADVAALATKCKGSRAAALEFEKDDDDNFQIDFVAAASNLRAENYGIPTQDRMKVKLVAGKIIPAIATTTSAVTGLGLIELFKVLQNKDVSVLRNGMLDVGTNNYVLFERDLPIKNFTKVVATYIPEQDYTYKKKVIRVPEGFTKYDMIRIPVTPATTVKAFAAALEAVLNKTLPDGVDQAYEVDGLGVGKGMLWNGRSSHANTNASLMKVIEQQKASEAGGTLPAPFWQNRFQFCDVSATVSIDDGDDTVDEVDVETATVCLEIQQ
# [3] = target: AMP-activated protein kinase, AMPK (Homo sapiens) (UniProt P54646+O43741+P54619+Q9UGJ0+Q9Y478+Q13131+Q9UGI9); experiment: AMP-dependent Kinase enzyme assay. An in vitro enzyme assay that detects ADP turnover that is directly proportional to AMPK activity. This uses naive AMPK that is activated during the assay with MK-8722; format: functional; conditions: 30 µM
# [4] = target: Sialic acid-binding Ig-like lectin 9 (Homo sapiens) (UniProt Q9Y336); experiment: Hs-Siglec9 ALPHAscreen SOP 20170721; conditions: 10 µM
# Sialic acid-binding Ig-like lectin 9 (Homo sapiens), sequence (Q9Y336 whole entry): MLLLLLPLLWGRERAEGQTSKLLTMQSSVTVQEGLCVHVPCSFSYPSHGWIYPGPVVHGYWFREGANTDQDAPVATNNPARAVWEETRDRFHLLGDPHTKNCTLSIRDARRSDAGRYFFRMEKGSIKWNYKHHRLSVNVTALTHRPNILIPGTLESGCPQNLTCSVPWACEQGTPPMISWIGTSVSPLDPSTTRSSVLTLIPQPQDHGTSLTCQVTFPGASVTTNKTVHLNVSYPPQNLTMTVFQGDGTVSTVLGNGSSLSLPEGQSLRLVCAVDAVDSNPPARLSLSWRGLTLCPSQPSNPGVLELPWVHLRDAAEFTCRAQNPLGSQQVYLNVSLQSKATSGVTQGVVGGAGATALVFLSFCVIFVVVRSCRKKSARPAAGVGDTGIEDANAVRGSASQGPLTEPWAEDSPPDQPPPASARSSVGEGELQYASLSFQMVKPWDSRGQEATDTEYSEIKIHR
# [5] = system: Trypanosoma cruzi; experiment: Trypanosoma cruzi phosphomannomutase and mannose-1-phosphate guanylyltransferase assay; format: functional; conditions: 10 µM
# [6] = target: T2, Arginase-2, mitochondrial (Homo sapiens) (UniProt P78540); experiment: in vitro enzyme assay to detect the production of urea directly proportional to the activity of Arginase II; format: functional; conditions: 33.3 µM; note: in the data most compounds retested in dose-response had high values
# T2 sequence (whole entry): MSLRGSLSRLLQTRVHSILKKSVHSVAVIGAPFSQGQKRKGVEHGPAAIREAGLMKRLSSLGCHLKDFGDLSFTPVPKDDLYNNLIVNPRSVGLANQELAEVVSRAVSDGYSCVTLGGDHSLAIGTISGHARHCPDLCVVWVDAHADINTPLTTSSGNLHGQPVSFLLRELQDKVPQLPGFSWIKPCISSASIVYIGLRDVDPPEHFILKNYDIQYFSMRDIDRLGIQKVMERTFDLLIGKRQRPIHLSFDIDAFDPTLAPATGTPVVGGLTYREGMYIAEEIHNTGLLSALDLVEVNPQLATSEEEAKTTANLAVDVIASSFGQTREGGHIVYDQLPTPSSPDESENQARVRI
# [7] = target: T3, Proteasome subunit beta (Trypanosoma cruzi) (UniProt O96673); experiment: Trypanosoma cruzi proteasome chymotrypsin-like activity (TcProtChymo) assay.; note: in the data most compounds retested in dose-response had high values; format: functional; conditions: 9.37 µM
# T3 sequence (whole entry): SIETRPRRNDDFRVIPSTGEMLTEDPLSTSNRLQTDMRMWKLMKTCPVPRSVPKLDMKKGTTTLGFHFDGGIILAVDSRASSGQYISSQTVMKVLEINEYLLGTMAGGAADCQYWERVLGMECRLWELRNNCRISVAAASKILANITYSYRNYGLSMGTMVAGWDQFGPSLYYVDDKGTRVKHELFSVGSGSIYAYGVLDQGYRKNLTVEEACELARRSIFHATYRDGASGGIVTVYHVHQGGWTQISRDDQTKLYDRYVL
# [8] = species on record: Homo sapiens; experiment: To identify inhibition of the IFN signalling (Jak-Stat) pathway via expression of an eGFP reporter gene under the control of an IFN-stimulated response element (ISRE) containing MxA promoter.; format: functional; conditions: 30 µM
# [9] = target: T4, Tyrosyl-tRNA synthetase, putative (Trypanosoma cruzi (strain CL Brener)) (UniProt Q4DSP6); experiment: Trypanosoma cruzi tyrosyl tRNA synthetase (TcYRS) _High Tyrosine SOP; format: functional; conditions: 30 µM; note: in the data most compounds retested in dose-response had high values
# T4 sequence (whole entry): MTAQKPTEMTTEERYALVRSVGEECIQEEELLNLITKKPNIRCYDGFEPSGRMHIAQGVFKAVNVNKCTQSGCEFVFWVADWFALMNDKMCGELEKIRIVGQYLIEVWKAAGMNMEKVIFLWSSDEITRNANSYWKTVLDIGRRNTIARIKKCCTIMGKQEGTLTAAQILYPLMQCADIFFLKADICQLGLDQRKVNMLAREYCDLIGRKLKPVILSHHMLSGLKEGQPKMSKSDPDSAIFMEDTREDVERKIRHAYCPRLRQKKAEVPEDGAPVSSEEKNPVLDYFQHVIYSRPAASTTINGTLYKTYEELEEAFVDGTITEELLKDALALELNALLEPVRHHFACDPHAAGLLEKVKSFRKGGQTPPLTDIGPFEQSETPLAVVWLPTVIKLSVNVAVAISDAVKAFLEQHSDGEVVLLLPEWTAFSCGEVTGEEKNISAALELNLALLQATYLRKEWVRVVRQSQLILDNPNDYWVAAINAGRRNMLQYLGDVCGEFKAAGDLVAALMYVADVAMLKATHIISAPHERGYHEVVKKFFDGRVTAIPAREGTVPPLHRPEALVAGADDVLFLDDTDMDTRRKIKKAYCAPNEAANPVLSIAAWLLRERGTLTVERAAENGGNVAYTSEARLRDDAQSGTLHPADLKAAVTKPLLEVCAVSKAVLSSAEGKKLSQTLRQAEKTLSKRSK
# [10] = target: T4, Tyrosyl-tRNA synthetase, putative (Trypanosoma cruzi (strain CL Brener)); experiment: Trypanosoma cruzi tyrosyl tRNA synthetase (TcYRS) SOP; format: functional; conditions: 30 µM
# [11] = target: Chromo domain-containing protein 1 (Saccharomyces cerevisiae (strain ATCC 204508 / S288c) (Baker's yeast)) (UniProt P32657); experiment: ScCHD-1 Enzyme Inhibition Assay; format: functional; conditions: 30 µM; note: in the data most compounds retested in dose-response had high values
# Chromo domain-containing protein 1 (Saccharomyces cerevisiae (strain ATCC 204508 / S288c) (Baker's yeast)), sequence (P32657 whole entry, the tested form may be a part): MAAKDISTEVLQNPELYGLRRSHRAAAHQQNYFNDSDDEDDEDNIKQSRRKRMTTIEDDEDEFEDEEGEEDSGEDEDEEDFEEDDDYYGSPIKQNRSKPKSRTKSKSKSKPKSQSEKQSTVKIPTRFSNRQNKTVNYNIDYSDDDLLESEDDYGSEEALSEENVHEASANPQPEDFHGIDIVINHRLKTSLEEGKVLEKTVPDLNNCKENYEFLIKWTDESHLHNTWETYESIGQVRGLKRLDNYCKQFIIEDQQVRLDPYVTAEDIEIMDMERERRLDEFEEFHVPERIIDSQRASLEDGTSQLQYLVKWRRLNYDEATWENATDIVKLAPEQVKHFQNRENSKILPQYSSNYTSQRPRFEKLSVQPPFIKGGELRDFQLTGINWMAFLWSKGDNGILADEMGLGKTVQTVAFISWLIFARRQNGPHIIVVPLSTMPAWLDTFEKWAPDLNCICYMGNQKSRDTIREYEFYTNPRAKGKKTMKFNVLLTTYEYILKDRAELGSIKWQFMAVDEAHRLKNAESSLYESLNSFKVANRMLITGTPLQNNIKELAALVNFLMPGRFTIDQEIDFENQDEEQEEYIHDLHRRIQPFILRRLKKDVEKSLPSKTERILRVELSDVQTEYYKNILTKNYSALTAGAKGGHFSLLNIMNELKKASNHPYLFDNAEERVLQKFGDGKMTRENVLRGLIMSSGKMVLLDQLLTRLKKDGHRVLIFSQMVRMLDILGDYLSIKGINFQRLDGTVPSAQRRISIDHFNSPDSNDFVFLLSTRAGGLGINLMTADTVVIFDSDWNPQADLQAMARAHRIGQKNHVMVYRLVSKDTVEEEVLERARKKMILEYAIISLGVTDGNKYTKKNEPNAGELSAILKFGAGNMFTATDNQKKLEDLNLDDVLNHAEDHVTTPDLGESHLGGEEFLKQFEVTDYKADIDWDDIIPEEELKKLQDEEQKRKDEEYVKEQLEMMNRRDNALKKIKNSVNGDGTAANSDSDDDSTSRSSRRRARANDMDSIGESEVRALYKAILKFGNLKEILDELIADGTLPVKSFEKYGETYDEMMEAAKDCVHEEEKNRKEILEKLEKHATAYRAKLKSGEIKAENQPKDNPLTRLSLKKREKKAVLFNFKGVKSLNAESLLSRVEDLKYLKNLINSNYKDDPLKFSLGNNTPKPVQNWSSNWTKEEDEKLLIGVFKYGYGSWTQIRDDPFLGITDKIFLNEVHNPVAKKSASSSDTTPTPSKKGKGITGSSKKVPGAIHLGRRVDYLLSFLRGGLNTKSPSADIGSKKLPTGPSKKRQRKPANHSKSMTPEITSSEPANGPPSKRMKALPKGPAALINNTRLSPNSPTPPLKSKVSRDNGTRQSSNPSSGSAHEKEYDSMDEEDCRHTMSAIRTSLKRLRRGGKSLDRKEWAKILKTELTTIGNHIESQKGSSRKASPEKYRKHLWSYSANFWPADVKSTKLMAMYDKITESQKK
Structure (SMILES),Percent Effect [1] [%],Percent Effect [2] [%],Percent Effect [3] [%],Percent Effect [4] [%],Percent Effect [5] [%],Percent Effect [6] [%],Percent Effect [7] [%],Percent Effect [8] [%],Percent Effect [9] [%],Percent Effect [10] [%],Percent Effect [11] [%]
Cn1cnc2c1C(COCC1CCOCC1)CN(C1CCOCC1)C2 (stereo unspecified),-3.42,13.3,10.9,4.02,-2.76,3.96,6.96,-11.2,5.32,11.5,-4.46
CCn1ccc(C(=O)NCCCN2CCOCC2)n1,-1.56,5.2,-2.13,4.7,-0.492,-2.76,22,4.11,7.53,13.6,0.597
c1cnnc(N2CCCC2CNCc2cnc(N3CCCC3)nc2)c1 (stereo unspecified),0.488,-1.27,13.5,6.03,1.33,2.8,4.8,16.1,5.21,0,-7.82
CCN(Cc1ccco1)C(=O)Nc1cc(C(F)(F)F)c[nH]c1=O,-7.27,10.5,0.625,-6.37,-2.71,0.719,2.79,-6.49,4.43,13.6,-9.51
CCC(CC)NC(=O)Cn1nc(C)nc1-c1ccccc1,-4.52,16.2,-5.72,3.26,-6.32,-1.2,3.6,21.4,6.4,11.1,-8.07
CCC1CN(C(=O)Nc2cnc3c(cnn3C(C)C)c2)CCO1 (stereo unspecified),0.162,13.5,-1.29,10.7,-5.48,0.554,17.6,22.8,6.93,18.3,-2.08
CCN1CCCC(CNC(=O)C2(c3cccc(Cl)c3)CC2)C1 (stereo unspecified),-4.26,6.33,0.975,3.63,-5.85,-2.8,14.6,8.9,7.29,15.2,-13.8
Fc1ccc(-c2nnc(CN3CCCC3Cn3cncn3)o2)cc1 (stereo unspecified),-1.9,5.2,-0.239,9.41,6.93,0.712,7.26,-14.3,4.85,19.5,-10.5
CS(=O)(=O)NC1CCN(C(=O)NCCNc2ccccn2)CC1,-6.26,10.8,0.725,-1.36,-10.7,3.14,4.85,14.7,-0.99,1.22,-1.89
Cc1cccc(-c2nc(C)nn2CC(=O)N(C)C2CC2)c1,-4.92,15.6,4.09,7.36,3.18,-3.2,3.55,5.06,6.8,21.9,-3.56
Cc1ncsc1CCC(=O)NCc1cc2n(n1)CCN(C(=O)N(C)C)C2,-0.664,1.39,-1.68,-4.18,-4.96,3.97,15.3,6.29,3.16,2.56,-1.68
CCc1nnsc1C(=O)NC1CCN(c2ccccn2)CC1,-1.79,18.9,1.62,8.18,5.38,21.1,15,15.5,3.23,16.1,-7.21
COc1ccccc1S(=O)(=O)N1CCC(Oc2cccnn2)CC1,-5.78,-5.48,-9.71,-3.66,-4.11,-0.909,3.9,16.2,-1.07,-2.5,-1.62
CCNC(=O)[C@@H]1C[C@H](NC(=O)c2ccccc2C#N)CN1CCCSC,-6.15,-2.74,-0.485,8.44,0.794,0.399,11.4,-3.71,2.08,18.5,1.18
CC(C)c1nnc2n1CCN(C(=O)c1ccc(CN(C)C)cc1)C2,-3.27,-2.6,-13.6,-5.41,-2.84,1.47,12.5,22.6,0.952,-2.35,-18.4
CN(C)S(=O)(=O)N1CCC(Oc2cnccn2)CC1,-5.97,13,-2.04,3.81,1.28,-1.94,20.2,6.27,4.23,14.1,-9.34
